# POLH inh: qHTS for Inhibitors of Polymerase Eta | DNA polymerase eta (Homo sapiens), Q9Y253 | recombinant Pol eta, fluorescent DNA replication assay | Potency, µM (titrated, usually from 114 µM), inactives show at the top dose activity change, negative = inhibition, hits mostly inhibitors | actives 1.2% (n = 390,000) | AID 588591, 2011; also: potency is read from the fitted curve at half-maximal effect; % is scaled to controls: 0 for no effect and ±100 for the full control effect
#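 Fluorescent replication assay: 50 nM final substrate added after a 15 min room-temperature compound preincubation with 10 nM enzyme. Signal taken at 0 min and again at 10 min.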
# POLI inh: qHTS for Inhibitors of Polymerase Iota; Pol iota fluorescent replication assay, 10 min; DNA polymerase iota (Homo sapiens), Q9UNA4; Potency, µM (titrated, usually from 115 µM), without a hit: top-dose activity, negative = inhibition, hits mostly inhibitors; AID 588590, 2011; actives 1% (n = 390,000); also: potency is read from the fitted curve at half-maximal effect
#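 Fluorescent replication assay read twice, at 0 min and 10 min after adding 50 nM (final) substrate. Enzyme (10 nM) and compounds were first incubated 15 min at room temperature; enzyme-free buffer wells were negative controls.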
# WRN helicase inh: qHTS for Inhibitors of WRN Helicase; Bifunctional 3'-5' exonuclease/ATP-dependent helicase WRN (Homo sapiens), Q14191; WRN helicase unwinding, fluorescent forked duplex, kinetic; Potency, µM (top dose mostly 114 µM), for the others: top-dose activity change, negative = inhibition, actives largely listed as inhibitors; actives 0.46% (n = 360,000); also: potency is read from the fitted curve at half-maximal effect; % is scaled to controls: 0 for no effect and ±100 for the full control effect; nearly all actives have a fitted effect of over 55% in size
#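 Primary qHTS, 1536-well format. 20 nM WRN + compound, 15 min RT; start with 100 nM forked fluorophore/quencher duplex, 2 mM ATP (final); kinetic read ex 525/em 598 nm.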
# PI5P4Ka inh: qHTS for Inhibitors of phosphatidylinositol 5-phosphate 4-kinase (PI5P4K); Phosphatidylinositol 5-phosphate 4-kinase type-2 alpha (Homo sapiens), P48426; PI5P4Kalpha enzyme, ADP-Glo luminescence, 60 min; hits give low values; max response, %; actives 1.2% (n = 330,000); AID 652105, 2013; active = max response of -50% or lower; inconclusive = between -30% and -50%; inactive = -30% or higher; also: value at the top dose of about 77 µM; % is scaled to controls: 0 for no effect and ±100 for the full control effect
# Target sequence (P48426 whole entry, looked up): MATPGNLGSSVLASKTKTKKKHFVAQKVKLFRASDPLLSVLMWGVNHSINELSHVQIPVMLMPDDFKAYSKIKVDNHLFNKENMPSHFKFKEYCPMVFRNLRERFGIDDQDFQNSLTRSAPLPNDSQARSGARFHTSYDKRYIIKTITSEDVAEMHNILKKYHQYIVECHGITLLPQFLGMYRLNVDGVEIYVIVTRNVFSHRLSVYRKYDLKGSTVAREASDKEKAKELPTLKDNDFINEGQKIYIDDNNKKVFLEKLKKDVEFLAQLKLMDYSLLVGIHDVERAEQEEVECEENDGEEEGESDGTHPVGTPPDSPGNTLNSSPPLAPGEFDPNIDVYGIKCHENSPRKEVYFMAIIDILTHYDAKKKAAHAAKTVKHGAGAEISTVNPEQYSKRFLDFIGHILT
#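 Quantitative HTS of the MLSMR library against PI5P4Kalpha with substrate. ATP added last at 5 microM final; room temperature, 60 minutes. Remaining ATP depleted, ADP converted and read as luminescence.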
# POLB inh: qHTS Assay for Inhibitors of DNA Polymerase Beta | P06746 | Pol beta primer extension/strand displacement, fluorescence kinetic | Potency, µM (top dose mostly 114 µM), for inactives: top-dose activity change, negative = inhibition, hits mostly inhibitors | actives 1.3% (n = 340,000) | AID 485314, 2010; also: potency is read from the fitted curve at half-maximal effect; % is scaled to controls: 0 for no effect and ±100 for the full control effect
#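 Pol beta (10 nM) and compounds were preincubated 15 min at room temperature, then 50 nM substrate (final) started primer extension/strand displacement. Reads were taken at 0 and 10 min; concentration-response data were fitted to a four-parameter Hill equation.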
# Pol kappa inh: qHTS for Inhibitors of Polymerase Kappa; DNA polymerase kappa (Homo sapiens), Q9UBT6; purified Pol kappa, fluorescent DNA synthesis assay, 10 min; Potency, µM (titrated, usually from 107 µM), without a hit: top-dose activity, negative = inhibition, usual class: inhibitors; actives 0.53% (n = 400,000); AID 588579, 2011; also: potency is read from the fitted curve at half-maximal effect; % is scaled to controls: 0 for no effect and ±100 for the full control effect
#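 50 nM final substrate added after 15 min RT preincubation of 10 nM Pol kappa with compound; fluorescence read at 0 and 10 min.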
# An asterisk follows results filed as active; ? = inconclusive; . = no result given; [ ] = dose if it differs, or a comment. The list is not random: actives were taken first. Their share in the collection is about 2.8%. Unless noted, calls follow the shape of the dose curve; as a rule, active = well fitted curve in the direction sought with a large enough effect; inconclusive = small, poorly fitted or top-dose-only effect, or another doubt; inactive = no such curve, though single readings can be large; an effect the other way counts as inactive or inconclusive.
SMILES,POLH inh,POLI inh,WRN helicase inh,PI5P4Ka inh,POLB inh,Pol kappa inh
COc1ccc(NS(=O)(=O)c2cccc(C(=O)N/N=C(/C)c3ccc(-n4ccnc4)cc3)c2)cc1,-14%,40µM*,?,1,.,-13%
FC(F)(F)c1ccc(Cl)c(NC2=NCCCCC2)c1,-9%,-15%,-35%,-9,?,10%
CCS(=O)(=O)c1ccc2oc(Nc3cc(C)cc(C)c3)nc2c1,-26%,26%,-16%,.,?,-9%
O=S(=O)(Nc1nc2ccccc2nc1Nc1cccc(S(=O)(=O)N2CCCCC2)c1)c1ccccc1,89µM*,?,-31%[57.1 µM],-16,?,-16%
COc1cccc(CN(C)Cc2cc(=O)oc3cc(O)c(Cl)cc23)c1,-5%,-25%,-1%,-78*,0%,-19%
Cc1cccc(Nc2nn3c(=O)c4cc5c(cc4nc3s2)OCO5)c1,-5%,-2%,.,.,3.2µM*,-8%
Cc1ccc(-n2c(O)c(/C=N/c3ncn[nH]3)c3ccccc3c2=O)cc1,-21%,1%,?,-8,13µM*,-6%
CCOc1ccc(/C=C2\SC(=S)N(C(C(=O)O)c3ccccc3)C2=O)cc1OC (stereo not drawn),79µM*,?,-5%[11.6 µM],3,-16%,-10%
COc1ccc(NC(=O)c2cc(S(=O)(=O)N3CCCCC3)ccc2C)cc1S(=O)(=O)N1CCOCC1,-19%,-6%,-31%,-7,.,-8%
COc1ccc(N2CC(C(=O)N[C@@H](C)C(=O)NCc3ccccc3OC)CC2=O)cc1 (stereo partly drawn),0%,16%,-4%,-2,1%,-11%
Oc1ccc(Nc2nc(N3CCCC3)c3ccccc3n2)cc1,-4%,?,?,-22,45µM*,?
CC1=NN(c2ccc(C)cc2C)C(=O)C1C(c1cccc(O)c1)C1C(=O)N(c2ccc(C)cc2C)N=C1C (stereo not drawn),-21%,1.3µM*,-18%,3,36%,-4%
O=C(CSc1ccccc1C(=O)O)NCc1ccco1,7%,2%,-6%,-2,1%,-9%
O=C(CSc1ncc(CO)n1Cc1ccccc1)Nc1ccc(C(F)(F)F)cc1,-21%,-6%,.,.,-22%,-9%[60.1 µM]
Clc1ncc(C#Cc2ccccc2)c2ncncc12,.,?,.,.,.,-3%
CCOCCn1ccc2c(OCC(=O)Nc3cc(C(F)(F)F)ccc3Cl)cccc2c1=O,-18%,30%,.,.,?,1%[60.1 µM]
Cc1ccc(C(=O)NCC(=O)OCc2nnc(-c3ccc([N+](=O)[O-])cc3)o2)s1,?,?,-10%,-62*,.,-6%
Cc1cccc(COC(=O)C(Cc2ccccc2)NC(N)=O)c1 (stereo not drawn),-13%,15%,3%,-5,?,-6%
CCOC(=O)c1cccc(NC(=O)[C@H](CSCc2ccccc2)N2Cc3ccccc3C2=O)c1,-20%,15%,.,.,-4%,-7%
O=C(c1ccc(Cl)cc1)c1c[nH]c(C(=O)C(Cl)(Cl)Cl)c1,20µM*,-15%,-33%[57.1 µM],-29,13%,-5%
Cc1ccc2onc(CNC(=O)Nc3ccccc3C#N)c2c1,-18%,1%,.,.,-3%,-13%
Cn1cc(/C=N/NC(=O)c2cc3cc(Br)ccc3o2)c2ccccc21,-13%,-23%[58.9 µM],-6%,-13,-5%,-4%
S=c1cnc2ccccc2[nH]1,-14%,21%,-33%,-61*,-26%,-11%
c1csc(-c2nn[nH]n2)c1,-1%,-14%,1%,3,-2%,-9%
COc1ccc(CNC(=O)COC(=O)c2c(NC(C)=O)sc(C)c2C)cc1OC,-7%,.,5%,-5,.,.
SMILES,POLH inh,POLI inh,WRN helicase inh,PI5P4Ka inh,POLB inh,Pol kappa inh
CCOC(=O)c1c(NC(=O)Nc2ccc(Cl)cc2)sc(C)c1C,-12%,16%,6%,13,-11%,-2%
CC(=O)COc1ccc2c(c1C)O/C(=C\c1ccco1)C2=O,22µM*,?,-10%,-12,45µM*,?
O=C(NC(NNc1ccc([N+](=O)[O-])cc1)(C(F)(F)F)C(F)(F)F)c1ccc(F)cc1,-13%,-4%,?,-71*,-15%,-25%
COc1cc(/C=C2\SC(=S)N(C(Cc3ccccc3)C(=O)O)C2=O)ccc1O (stereo not drawn),?,?,50µM*,-9,50µM*,?
O=C(Cn1c(=O)n(Cc2ccc(Cl)cc2)c(=O)c2cccnc21)Nc1ccccc1C(F)(F)F,1%,-7%,.,.,26%,-1%
CCOC(=O)C1=C(c2ccccc2)N=c2s/c(=C\c3ccco3)c(=O)n2C1c1cccs1 (stereo not drawn),79µM*,20µM*,?,.,10µM*,?
CC1(C(=O)Nc2cccc3cccnc23)CCN1Cc1cccc2c1OCO2 (stereo not drawn),.,.,-6%,19,.,.
O=C(NCCCN1CCCCCC1)c1cc2c(=O)oc3ccccc3c2s1,-6%,50µM*,-12%,-5,-11%,-40%
CCOC(=O)COc1ccc2nsnc2c1Cl,-18%,6%,-5%,-1,1%,-28%
COc1ccc(CNC(=O)CCc2c(C)c3cc4c(C)c(C)oc4cc3oc2=O)cc1OC,-17%,-16%,.,.,1.6µM*,-18%
COc1ccc(CCC(=O)NO)cc1,.,19%,.,.,.,14%
O=C(O)CCN1C(=O)/C(=C/c2ccc(-c3nc4ccccc4s3)o2)SC1=S,3.2µM*,?,?,-26,25µM*,?
CCOc1ccc(NC(=O)CN2CCN(Cc3ccccc3)S2(=O)=O)cc1,-15%,16%,.,.,11%,0%[60.1 µM]
CC(/C=C1\SC(=S)N(C(C(=O)O)c2ccccc2)C1=O)=C\c1ccccc1 (stereo not drawn),89µM*,?,-10%[11.6 µM],17,18%,?
Nc1ncnc2oc(-c3ccoc3)c(-c3ccco3)c12,.,11µM*,.,.,.,20µM*
CC1O[C@@H](O[C@H]2C(Oc3cc(O)c4c(c3)OC(c3ccc(O)cc3)CC4=O)OC(CO)C(O)C2O)C(O)C(O)C1O (stereo partly drawn),.,.,.,.,.,-5%[60.1 µM]
CCCOc1ccc(-c2nc(SCc3ccccc3)[nH]c(=O)c2C#N)cc1OC,-3%,35%,-24%,-26,50µM*,-7%
COc1cc(OC)cc(C(=O)Nc2cc(-c3nc4cc(Cl)ccc4o3)ccc2Cl)c1,4%,-16%,.,.,11%,2%
CCC(=O)Nc1sc2c(c1C(N)=O)CCN(C(C)=O)C2,-14%,0%,-5%,2,9%,-7%
CC[C@H](C)[C@H](NC(=O)[C@H](CO)NC(=O)[C@H](CC(C)C)NC(=O)[C@H](CO)NC(=O)[C@@H]1CCCN1C(=O)[C@H](CC(N)=O)NC(=O)[C@@H](N)CC(=O)O)C(=O)N[C@@H](CC(=O)O)C(=O)N[C@@H](CC(C)C)C(=O)N[C@H](C(=O)N[C@@H](Cc1ccccc1)C(=O)N[C@@H](Cc1cnc[nH]1)C(=O)N[C@@H](CC(C)C)C(=O)N[C@@H](CC(C)C)C(=O)N[C@@H](CCCNC(=N)N)C(=O)N[C@H](C(=O)N[C@@H](CC(C)C)C(=O)N[C@@H](CC(C)C)C(=O)N[C@@H](CCC(=O)O)C(=O)N[C@@H](CC(C)C)C(=O)N[C@@H](C)C(=O)N[C@@H](CCCNC(=N)N)C(=O)N[C@H](C(=O)N[C@@H](CCC(N)=O)C(=O)N[C@@H](CO)C(=O)N[C@@H](CCC(N)=O)C(=O)N[C@@H](CCCNC(=N)N)C(=O)N[C@@H](CCC(=O)O)C(=O)N[C@@H](CCCNC(=N)N)C(=O)N[C@@H](C)C(=O)N[C@@H](CCC(=O)O)C(=O)N[C@@H](CCC(N)=O)C(=O)N[C@@H](CC(N)=O)C(=O)N[C@@H](CCCNC(=N)N)C(=O)N[C@H](C(=O)N[C@H](C(=O)N[C@@H](Cc1ccccc1)C(=O)N[C@@H](CC(=O)O)C(=O)N[C@@H](CO)C(=O)N[C@H](C(N)=O)C(C)C)[C@@H](C)CC)[C@@H](C)CC)[C@@H](C)O)[C@@H](C)O)[C@@H](C)O,.,.,.,.,.,10%[60.1 µM]
C=CCOc1c(Br)cc(C2NC(=O)NC(C)=C2C(C)=O)cc1OCC (stereo not drawn),-8%,-3%,-2%,.,-11%,-5%

# Source: PubChem (National Center for Advancing Translational Sciences (NCATS))
